Assay results reported in PubChem BioAssay AID686979 (National Center for Advancing Translational Sciences (NCATS), 2013).
About 50,000 (12%) of roughly 420,000 compounds were called active. Inconclusive results (about 26%) are left out. This is one part of a sample in which actives are shown more often than they occur. Unmarked numbers belong to inactive results. Calls follow the shape of the dose curve; as a rule, active = well fitted inhibition curve with a large enough effect; inconclusive = small, poorly fitted or top-dose-only effect; inactive = flat fitted curve, though single readings scatter.

assay: qHTS for Inhibitors of human tyrosyl-DNA phosphodiesterase 1 (TDP1): qHTS in cells in presence of CPT; details: chicken DT40 Tdp1-/-;hTDP1 cells + 20 nM CPT, ATP luminescence, 48 h; series mostly up to 46.2 µM; activity change, negative = growth inhibition: at the top concentration; also: nearly all actives have a fitted effect of over 55% in size
Summary of the method: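 Chicken DT40 Tdp1-/- cells complemented with human TDP1, 400 cells/well, exposed to compounds plus 20 nM camptothecin for at least 48 h at 37 C; viability read as ATP content by CellTiter-Glo luminescence.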
% is scaled to controls: 0 for no effect and ±100 for the full control effect; potency is read from the fitted curve at half-maximal effect.

| Structure (SMILES) | Potency | activity change, negative = growth inhibition [%] |
| --- | --- | --- |
| CCCCn1c(SCC(=O)N2CCC(C(=O)OCC)CC2)nc2cc(S(N)(=O)=O)ccc21 |  | -9.44 |
| Cc1ccc(NC(=O)Cn2nnc(C(=O)NCc3ccco3)c2N)c(C)c1 |  | -3.92 |
| CNC(=O)N1c2ccccc2C=Cc2ccccc21 |  | -13.4 |
| O=C(NCC(c1ccc(Cl)cc1)N1CCOCC1)c1ccccc1F (stereo unspecified) | 16.4 µM (active) |  |
| CN(C(=O)COC(=O)Cc1ccccc1[N+](=O)[O-])C1CCS(=O)(=O)C1 (stereo unspecified) |  | 4.83 |
| CC1(C(=O)NCc2ccccc2)CSCC(=O)N1CCCn1ccnc1 (stereo unspecified) |  | 15.7 |
| COc1ccc(C(=O)OCC(=O)c2ccc(Cl)s2)c(OC)c1OC |  | -13.5 |
| Nc1nc(SCc2ccc([N+](=O)[O-])cc2)c2ncn(C3OC(CO)C(O)C3O)c2n1 (stereo unspecified) |  | -29.6 |
| CC(=O)c1ccc(S(=O)(=O)N(C)CCCC(=O)N(C)Cc2ccccc2F)cc1 |  | -5.41 |
| Cc1ccc(C(=O)OCC(=O)NC2CCCCCCC2)cc1C |  | -4.81 |
| COc1ccc(CCNC(=O)CSc2nc3[nH]ncc3c(=O)n2-c2cccc(C(F)(F)F)c2)cc1OC |  | 4.43 |
| CCCN1C2CCCC1CC(NC(=O)c1cccc(OC)c1)C2 (stereo unspecified) |  | -5.4 |
| CC1O[C@H](OC2C(COC3OC(CO)C(O)[C@H](O)C3O)OC(OC3CC[C@]4(C)C(CC[C@@]5(C)[C@@H]4C=C[C@]46OC[C@@]7(CCC(C)(C)C[C@H]74)C(O)C[C@@]56C)C3(C)C)C(O)C2O)C(O)C(O)C1O (stereo partly specified) |  | -3.08 |
| O=C(C1CCN(CC2CCCCC2)CC1)N1CCCC1 |  | -1.64 |
| COc1cccc(OCc2nnc3n2N=C(c2ccccc2)C(CC(=O)O)S3)c1 (stereo unspecified) |  | 0.703 |
| CCCCCCCCCCCCCCCCO |  | -5.61 |
| CN(C(=O)c1cccc(NC(=O)Cc2ccc(NC(=O)C3CCCN(C(=O)C4CC4)C3)cc2)c1)C1CC1 (stereo unspecified) |  | -11.9 |
| Cc1cnc(C(=O)OCc2c(C)cc(C(C)(C)C)cc2C)cn1 |  | -21.7 |
| CCOc1ccc(CCNC(=O)COC(=O)C2CCN(S(=O)(=O)c3ccccc3)CC2)cc1OCC |  | 1.91 |
| O=C(Cn1nnc(-c2ccccc2)n1)NCc1ccc2c(c1)OCO2 |  | -13.6 |
| COC(=O)c1ccc(C2CC(=O)Nc3cc(OC)c(OC)cc32)cc1 (stereo unspecified) |  | -2.88 |
| CCOC(=O)c1sc(C)c2c1NC(C)(c1cccc3ccccc13)NC2=O (stereo unspecified) | 25.9 µM (active) |  |
| COc1ccc(CN2CC(C(=O)NCCc3ccc(Cl)cc3)CC2=O)cc1 (stereo unspecified) |  | -17.7 |
| Cc1ccc(NC(=O)CN(C)C(=O)COC(=O)c2nccnc2N)cc1 |  | -9.42 |
| CCc1nnc(NC(=O)CCCSc2nc3ccccc3[nH]2)s1 |  | 10.8 |
| O=C(NCc1ccc(Cl)cc1)NCc1ccc(Cl)cc1 |  | -7.05 |

| Structure (SMILES) | Potency | activity change, negative = growth inhibition [%] |
| --- | --- | --- |
| CC(C)Oc1ccc(/C=C(\NC(=O)/C=C/c2ccco2)C(=O)NCCc2nc3ccccc3[nH]2)cc1 | 18.4 µM (active) |  |
| Cn1nc(C(F)(F)F)c2cc(NC(=O)OCC(C)(C)C)sc21 |  | -0.896 |
| N#CC1=C(N)Oc2cc(N)ccc2C1c1ccccc1 (stereo unspecified) | 23.1 µM (active) |  |
| CN(CC(=O)Nc1ccc(C(N)=O)cc1)S(=O)(=O)c1ccc2c(c1)OCCO2 |  | -20.2 |
| COc1ccc(NC(=O)CS(=O)(=O)c2ccccc2)cc1 |  | 31.2 |
| C=CCNC(=S)NNc1ncnc2sc3c(c12)CC(C)(C)OC3 | 4.61 µM (active) |  |
| CCS(=O)(=O)c1ccc(C(=O)NC)c(Cl)c1Cl |  | 1.89 |
| c1ccc(-c2c[nH]c(-c3ccccc3)c2)cc1 |  | 13.2 |
| CC(=O)N/N=C/c1cc2c(cc1[N+](=O)[O-])OCO2 |  | 17.1 |
| CCN1C[C@@H]2[C@@H]3C(=O)N(Cc4ccccc4)C(=O)[C@@H]3[C@](C)(C1=O)N2C(=O)c1ccc(C(C)(C)C)cc1 |  | -20.1 |
| COc1cccc(CC(=O)OCC(=O)NCc2ccc3c(c2)OCO3)c1 |  | -6.33 |
| COc1ccccc1C(=O)NC(=S)Nc1ccc(N2CCOCC2)cc1 |  | -15.4 |
| CC(C)(C)C(=O)Nc1ccc(C(=O)N/N=C/c2ccccc2OC(=O)c2ccc(Cl)cc2Cl)cc1 | 14.6 µM (active) |  |
| CN(C)C(CNC(=O)c1cc2ccccc2o1)c1ccccc1 (stereo unspecified) |  | -8 |
| Cc1nn(Cc2ccc(F)cc2)c(C)c1NC(=O)c1cc(CC(C)C)on1 | 20.6 µM (active) |  |
| CC(C)CCOc1ccc(C(=O)C[N+]2(C)CCOCC2)cc1 | 20.6 µM (active) |  |
| COc1ccccc1NC(=O)CSc1nnc(Cc2cccn2C)n1-c1ccc(F)cc1 |  | -7.4 |
| CCN(C(=O)CSc1cccc[n+]1[O-])c1ccccc1 |  | -16 |
| CCOc1ccc(CCN2C(=O)C(=O)N([C@@H](CC(C)C)CN3CCC[C@H]3CN3C(=O)C(=O)NC[C@@H]3Cc3ccccc3)C[C@@H]2CC(C)C)cc1 |  | -23.9 |
| Cc1cccc(-n2c(SCC(=O)Nc3cccc(S(=O)(=O)NC4=NCCCCC4)c3)nc3ccccc3c2=O)c1C | 5.17 µM (active) |  |
| Cc1cccc(NC(=O)CSc2nc3c(c(=O)[nH]2)CCC3)c1C |  | 4.77 |
| Cc1ccc(S(=O)(=O)N2CCCC2C(=O)OCc2nc3sc(C)c(C)c3c(=O)[nH]2)cc1 (stereo unspecified) |  | -12.6 |
| Cc1ccc(S(=O)(=O)c2nnn3c2nc(N2CCN(c4ccccc4F)CC2)c2cc(Cl)ccc23)cc1C |  | 4.64 |
| CC(=O)N1CCCc2ccc(NS(=O)(=O)c3ccc(F)cc3F)cc21 |  | 3.45 |
| CC(=O)c1ccc(S(=O)(=O)Nc2ccc(-c3ccc4nncn4n3)cc2)cc1 |  | 26 |
